Experimental data taken from article PMC4336329 (PLoS ONE, 2015).
In all, about 310,000 compounds went through this assay and about 14,000 (4.5%) showed an effect of 50% or more. The effect is printed as a negative number. The full list was thinned out, with strong results kept by preference.

These compounds were tested against human ether-à-go-go-related gene (hERG) potassium channel (human, UniProt Q12809) (assay: primary screen, population patch clamp on CHO cells stably expressing hERG; higher = less effect of the substance).
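Further: peak tail current of the secondary pulse compared with the same well before compound.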

Sequence of human ether-à-go-go-related gene (hERG) potassium channel (Q12809 whole entry, looked up): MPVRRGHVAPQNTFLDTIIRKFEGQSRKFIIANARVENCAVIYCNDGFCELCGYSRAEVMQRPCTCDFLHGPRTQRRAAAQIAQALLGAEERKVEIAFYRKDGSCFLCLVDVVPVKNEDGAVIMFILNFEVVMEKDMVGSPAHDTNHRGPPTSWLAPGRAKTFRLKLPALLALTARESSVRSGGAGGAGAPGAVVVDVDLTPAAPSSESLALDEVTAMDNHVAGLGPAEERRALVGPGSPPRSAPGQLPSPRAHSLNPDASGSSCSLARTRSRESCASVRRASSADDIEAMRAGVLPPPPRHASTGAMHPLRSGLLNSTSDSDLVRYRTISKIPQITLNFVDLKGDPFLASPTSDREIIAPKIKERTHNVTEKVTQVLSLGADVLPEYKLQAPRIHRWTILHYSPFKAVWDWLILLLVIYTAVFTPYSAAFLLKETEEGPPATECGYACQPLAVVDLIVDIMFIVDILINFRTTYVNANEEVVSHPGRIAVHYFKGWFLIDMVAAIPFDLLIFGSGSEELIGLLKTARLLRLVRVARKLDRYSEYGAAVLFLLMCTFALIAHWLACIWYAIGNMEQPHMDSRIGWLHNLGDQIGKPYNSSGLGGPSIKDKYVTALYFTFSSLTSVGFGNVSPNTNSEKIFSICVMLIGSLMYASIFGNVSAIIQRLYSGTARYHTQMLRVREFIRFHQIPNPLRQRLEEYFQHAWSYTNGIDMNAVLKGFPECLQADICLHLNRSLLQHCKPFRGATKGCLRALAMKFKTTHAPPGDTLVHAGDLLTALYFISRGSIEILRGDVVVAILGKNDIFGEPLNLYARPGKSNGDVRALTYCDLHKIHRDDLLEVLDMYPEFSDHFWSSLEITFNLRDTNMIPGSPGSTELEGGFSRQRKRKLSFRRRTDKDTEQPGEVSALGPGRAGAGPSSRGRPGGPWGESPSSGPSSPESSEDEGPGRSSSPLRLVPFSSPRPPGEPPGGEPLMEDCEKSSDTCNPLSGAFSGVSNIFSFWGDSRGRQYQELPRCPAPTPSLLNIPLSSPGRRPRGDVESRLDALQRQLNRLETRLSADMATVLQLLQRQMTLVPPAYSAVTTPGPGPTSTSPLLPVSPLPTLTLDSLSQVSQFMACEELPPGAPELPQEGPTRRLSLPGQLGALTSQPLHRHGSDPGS

Structure (SMILES) | hERG current change (%, negative = inhibition) at 10uM
Cc1ccc(C(=O)N[C@@H](C)CN2C3=NC[C@H](Cc4ccccc4)N3C[C@H]2Cc2ccc(O)cc2)cc1Br | -82.5%
COc1ccc(C(C)=O)cc1CN1C(=O)NC2(CCCCCC2)C1=O | -3.9%
COc1cccc(NC(=O)c2cccnc2)c1 | 11.2%
O=C(CN1CCCC1)Nc1c(C(=O)C2CC2)oc2ccccc12 | -9.92%
O=C(COc1ccc(Br)cc1Cl)NC(=S)N1CCc2ccccc21 | 21.7%
CC1(c2nnc(-c3ccccc3)o2)CC(c2ccccc2)=NO1 (stereo not shown) | -11.6%
c1ccc(NC2=NCCN2CCC2CCCC2)cc1 | -24%
CCOc1ccc(C(=O)NCC(=O)Nc2ccncc2)cc1OCC | 4.58%
Cn1c(Sc2ccc(C(F)(F)F)cc2[N+](=O)[O-])nnc1-c1ccccc1 | -62.8%
COc1ccc(COc2ccc3ccc(=O)oc3c2)cc1 | 9.33%
O=C(CCC1CCCN(c2ncccn2)C1)NCc1ccc(F)c(F)c1 (stereo not shown) | -40.8%
CSc1ccc(/C=N/NC(=O)CN2CCN(Cc3ccc(Cl)cc3)CC2)cc1 | -35.1%
COCCNC(=O)c1cc(-c2ccncc2)nc2ccc(S(=O)(=O)N3CCOCC3)cc12 | -32.3%
CSc1nc(N)n2nc(-c3ccc(Cl)cc3)cc2n1 | 5.44%
CCCCCCCNC(=O)CN1N=C(c2ccc(C)cc2)CCC1=O | -67.8%
COc1ccc(C(=O)CSc2nnc(-c3cccnc3)n2Cc2ccco2)cc1 | -42.9%
O=C(/C=C/c1ccco1)Nc1ccc(Oc2ccc(Cl)cc2)cc1 | 16.1%
CCOC(=O)N1CCC(N2Cc3cccc(C(=O)NCc4ccc5c(c4)OCO5)c3C2=O)CC1 | -19.5%
CCN(CC)CCn1c(=S)[nH]c2cc(C(=O)N3CC(C)CC(C)C3)ccc2c1=O (stereo not shown) | -14.7%
CCOc1ccc(C(=O)C[n+]2cccc3cc(C)ccc32)cc1.[Br-] | -47.9%

Structure (SMILES) | hERG current change (%, negative = inhibition) at 10uM
COc1ccc(C2(c3ccc(OC)cc3)NC(=O)N(CC(=O)Nc3ccc(OC(F)F)cc3)C2=O)cc1 | -19.2%
Cc1nc(SCC(=O)Nc2cccc(Cl)c2)n[nH]1 | 6.87%
CCN1CCN(CCCN(Cc2ccco2)C(=S)Nc2ccc(Cl)cc2)CC1 | -64.2%
O=C(CSc1ccc2nnc(-c3ccncc3)n2n1)NCc1ccco1 | -25.8%
COc1cc(CCCN2C(=S)NC[C@@H]2CC2CCCCC2)cc(OC)c1OC | -1.89%
Cc1ncc(CN2CCC(N3CCC(C(=O)N4CCCC4)CC3)CC2)s1 | -18.1%
O=c1[nH]cnc2c1c(-c1ccccc1)cn2-c1ccccc1 | 12.1%
O=C(CN1CCN(Cc2ccccc2F)CC1)Nc1ccccc1Cl | -27.6%
COc1ccc(NC(=S)Nc2cccnc2)c(OC)c1 | 8.2%
CNC(=O)c1cc(-c2ccc(Cl)cc2)n(-c2ccccc2)n1 | 4.41%
COCCNc1ccnc2c(Cl)cccc12 | -81.9%
CN(Cc1ccc(-n2cccn2)cc1)Cc1nc(-c2cnccn2)no1 | -58.2%
CNC(=O)c1cc2c(=O)n3cc(C)ccc3nc2n(C(C)C)c1=N | -77.1%
CCOc1ccc(C2=Nn3c(nnc3-c3ccco3)SC2)cc1 | -10.7%
COC(=O)c1ccc(CSc2nc3sc(C)c(C)c3c(=O)[nH]2)cc1 | 0.764%
CCCCC[C@H](O)/C=C/[C@@H]1[C@@H](C/C=C\CCCC(=O)O)[C@@H](O)C[C@H]1O.NC(CO)(CO)CO | 9.22%
O=C(O)CN(Cc1ccccc1)S(=O)(=O)c1ccc(F)cc1 | 2.09%
CCN1CCN(c2cc(C)c3cc(NC(=O)c4ccc(Br)o4)ccc3n2)CC1 | -56%
COc1ccc(S(=O)(=O)N2CCOCC2)cc1NC(=O)c1ccc2c(c1)OCO2 | 12.6%
COc1ccccc1NC(=O)c1ccc(Br)o1 | -6.16%

Structure (SMILES) | hERG current change (%, negative = inhibition) at 10uM
Cc1cc(/C=C(/C#N)C(=O)Nc2ccc(Cl)cc2)c(C)n1-c1cccnc1 | -67.5%
CC(C)CC(=O)Nc1c(C(=O)N2CCN(Cc3ccccc3)CC2)oc2ccccc12 | -20.9%
CCCc1cc(NCCN(C)C)n2c(nc3ccccc32)c1C#N | -7.73%
Cc1ccc(NC(=O)Cn2cnc3ccccc32)cc1C | -3.44%
C=CCn1c(=N)c(C(=O)OCC)cc2c(=O)n3cccc(C)c3nc21 | -72.9%
O=C1[C@@H]2CSCN2C(=O)CN1CCc1cccc(F)c1 | -20.9%
COc1cccc(CN2CC(C(=O)N3CCCC3)CCC2=O)c1 (stereo not shown) | 19.4%
COC(=O)CSc1nnc(C)c(=O)[nH]1 | 2%
CC(=O)Nc1ccc(S(=O)(=O)N[C@@H](C)C(=O)Nc2ccc(N3CCOCC3)cc2)cc1 | 15.1%
c1ccc2c(c1)Sc1ccccc1N2CC1CN2CCC1CC2 (stereo not shown) | -53.1%
CC(CN1CCC(n2nccc2NC(=O)C2CCCC2)CC1)c1ccccc1 (stereo not shown) | -24%
O=C(NCc1nnc(SCC(=O)N2CCCC2)o1)c1ccc(F)cc1 | 14.3%
COc1cccc(C2=NOC(C(=O)NCc3cccnc3)C2)c1 (stereo not shown) | 35.6%
Cc1ccc(CCNC(=O)c2ccc3nc4ccc(Cl)cc4c(=O)n3c2)cc1 | 20.4%
O=C(CSc1ncccn1)Nc1ncc(C(F)(F)F)cc1Cl | 47.2%
COc1ccccc1CNCc1ccc(OC)c(OC)c1OC.O=C(O)C(=O)O | -8%
Cn1c(SCC(=O)NNC(=O)c2ccccc2O)nnc1-c1ccccc1 | 18%
O=C(NCCN1CCN(Cc2ccc([N+](=O)[O-])cc2)CC1)C(=O)Nc1ccccc1 | -64.3%
